TrxR1 inh – rat TrxR1 inhibition; AID 588453; recombinant rTrxR1, NADPH fluorescence consumption, selenite substrate; hit rate 1% among 390,000; Potency, µM (titrated, usually from 114 µM), usual class: inhibitors; note: nearly all actives have a fitted effect of over 65% in size
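Rat TrxR1 (90 nM in the dispensed reagent) was pre-reduced with 400 uM NADPH for 5 min at room temperature, then incubated with compound for 15 min. After 400 uM selenite was added, NADPH fluorescence (Ex 340/Em 450 nm) was followed for 8 min.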
TrxR1 substrate – substrates of rat thioredoxin reductase 1. Potency, µM (series often up to 114 µM). purified TrxR1 substrate turnover, NADPH consumption readout. hit rate 0.01% among 390,000. AID 588456; note: nearly all actives have a fitted effect of over 50% in size
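Rat TrxR1, dispensed at 90 nM, was prereduced with 400 uM NADPH (final) for 5 min at ~22 deg C, then incubated with compound 15 min before 400 uM selenite. A first-read NADPH fluorescence drop versus no-compound background flagged substrates.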
VDR inh – blocks the human vitamin D receptor. Potency, µM, hits mostly inhibitors. P11473. VDR-SRC2-3 peptide fluorescence polarization, 2 h. AID 504847. hit rate 0.93% among 400,000
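Inhibition of the VDR/SRC2-3 peptide interaction is quantified by fluorescence polarization. Compounds (23 nl, pintool) incubate with the reagents for 2 hours at ambient room temperature.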
GCN5L2 inh – inhibitors of human GCN5L2 histone acetyltransferase | Q92830 | GCN5L2 HAT assay, ThioGlo1 CoA-SH fluorescence | Potency, µM (top dose mostly 58.9 µM), actives largely listed as inhibitors | hit rate 0.21% among 390,000
Target sequence (Q92830 whole entry, looked up): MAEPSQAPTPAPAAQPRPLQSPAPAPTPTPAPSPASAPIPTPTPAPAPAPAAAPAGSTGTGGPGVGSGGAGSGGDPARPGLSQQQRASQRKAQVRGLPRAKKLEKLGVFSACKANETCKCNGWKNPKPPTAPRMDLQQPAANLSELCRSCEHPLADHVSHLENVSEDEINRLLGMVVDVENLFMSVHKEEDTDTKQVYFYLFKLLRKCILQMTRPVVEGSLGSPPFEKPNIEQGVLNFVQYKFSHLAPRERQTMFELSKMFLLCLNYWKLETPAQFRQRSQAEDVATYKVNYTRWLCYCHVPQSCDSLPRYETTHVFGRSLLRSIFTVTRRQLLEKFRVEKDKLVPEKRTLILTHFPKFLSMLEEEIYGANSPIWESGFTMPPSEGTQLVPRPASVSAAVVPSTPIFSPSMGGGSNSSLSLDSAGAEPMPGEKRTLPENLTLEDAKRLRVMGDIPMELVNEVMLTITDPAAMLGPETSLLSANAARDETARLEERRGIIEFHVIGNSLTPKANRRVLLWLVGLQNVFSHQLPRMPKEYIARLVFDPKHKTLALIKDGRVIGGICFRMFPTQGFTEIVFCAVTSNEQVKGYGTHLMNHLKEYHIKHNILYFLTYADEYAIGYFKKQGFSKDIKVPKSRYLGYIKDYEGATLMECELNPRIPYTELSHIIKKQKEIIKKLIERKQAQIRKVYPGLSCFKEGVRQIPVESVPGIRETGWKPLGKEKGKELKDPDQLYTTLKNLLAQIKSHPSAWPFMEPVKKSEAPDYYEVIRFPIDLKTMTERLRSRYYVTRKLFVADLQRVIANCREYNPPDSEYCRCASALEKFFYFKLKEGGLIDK
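qHTS, 1536-well. 20nM enzyme, pH 7.5 HEPES/EDTA/Tween-20 buffer; 15 min compound preinc., RT. Start: 75uM H3(1-25), 70uM AcCoA, 50uM ThioGlo1. Read Ex340/Em540 at t=0 (autofluorescence flag) and t=20 min.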
Of the large screens only hits and unclear results are named; the others gave an inactive call; ! = repeats disagree. Sampled rows, rich in hits. Any-hit rate of the full collection: about 1.8%. Calls come from the whole dose curve; as a rule, active = well fitted curve in the direction sought with a large enough effect; inconclusive = small, poorly fitted or top-dose-only effect, or another doubt; inactive = no such curve, though single readings can be large; an effect the other way counts as inactive or inconclusive.

O=C(Cc1cccs1)N/N=C/C=C/c1ccco1	TrxR1 inh 45µM, VDR inh inconclusive, GCN5L2 inh inconclusive
CC[C@H](C)C(=O)O[C@H]1CCC=C2C=C[C@H](C)[C@H](CC[C@@H]3C[C@H](O)CC(=O)O3)C21 (some centres not stated)	none (no result: TrxR1 substrate, VDR inh, GCN5L2 inh)
CC(=O)CCc1oc2ccc(NC(C)=O)cc2c1-c1ccc(C)o1	TrxR1 inh 20µM
CCOC(=O)C1CCCN(c2ccc(NC(=O)c3snc4c(=O)[nH]cnc34)cc2)C1 (configuration not stated)	none
O=C(NCc1ccco1)/C(=C\c1ccco1)NC(=O)c1ccc(Br)o1	none
COc1cc2cncnc2cc1OCCCCC(N)=O	none (no result: VDR inh, GCN5L2 inh)
Cc1ccc(NC(=O)c2cnn3c2NC(=C2CC2)C=C3C(F)F)cc1	none (no result: VDR inh, GCN5L2 inh)
CCc1ccc(NC(=O)N(Cc2c[nH]c3ccccc23)C2CCCCCC2)cc1	none
O=C(Nc1ncc2c(n1)-c1ccccc1CC2)c1cccc(Cl)c1	GCN5L2 inh 3.2µM
CN(C)S(=O)(=O)c1cccc(N=C2NN=C(c3ccccc3)CS2)c1	VDR inh inconclusive
CC1=C(C(=O)Nc2cccnc2)C(c2ccccn2)n2nnnc2N1 (configuration not stated)	GCN5L2 inh 7.08µM
CCOc1ccc(-n2c(SCC(N)=O)nc3c(oc4ccccc43)c2=O)cc1	none
CCn1c2ccccc2c2cc(NC(=O)c3coc(=O)c(Br)c3)ccc21	none (no result: TrxR1 inh, TrxR1 substrate, VDR inh)
CCc1nnc(NC(=O)c2ccc(S(C)(=O)=O)cc2)s1	VDR inh 20µM
C=CCOc1ccc(/C=C2\N=C(C)OC2=O)cc1OC	VDR inh inconclusive
CSC1=NC(=O)/C(=C\c2cccc3ccccc23)S1	VDR inh 79µM
Cc1c(C)c2cc3c(c(C)c2oc1=O)OCN(CCc1ccc(F)cc1)C3	none
N#Cc1cc(Oc2cccc3cccnc23)c(-n2nnc3ccccc32)cc1C#N	TrxR1 inh 71µM, VDR inh inconclusive
Cc1sccc1C1C(C#N)=C(N)SC(N)=C1C#N	none (no result: TrxR1 inh, TrxR1 substrate, VDR inh)
Cc1ccc2oc(-c3ccc(NC(=O)COc4ccccc4)cc3O)nc2c1	none (no result: VDR inh, GCN5L2 inh)
COC(=O)c1sc(NC(=O)c2cc(-c3ccccc3)nc3ccccc23)c(C#N)c1C	VDR inh inconclusive, GCN5L2 inh inconclusive
CN(C)c1ccc(/C=C/c2ccnc3c([N+](=O)[O-])cccc23)cc1	none (no result: VDR inh, GCN5L2 inh)
Cc1[nH]c2ccccc2c1C(c1ccncc1)N1CCC(C)CC1 (configuration not stated)	none
CCN(CC)Cc1cc(C(C)=O)ccc1OCC(C)C	TrxR1 inh 35µM
Cc1ccc(NC2=CC(=O)c3sc(C)nc3C2=O)cc1	none (no result: TrxR1 inh, TrxR1 substrate)
O=C(Nc1ccc2oc(-c3cccnc3)nc2c1)c1ccc(Br)o1	TrxR1 inh 45µM
O=C(COc1ccc(F)cc1)NCCc1nc2ccccc2[nH]1	none
CCCC1Cc2c(sc3ncnc(N)c23)CO1 (configuration not stated)	TrxR1 inh 50µM
COC(=O)c1c(C)nc(C)c(C(=O)OC)c1-c1ccccc1[N+](=O)[O-]	none (no result: TrxR1 inh, TrxR1 substrate)
COc1cc2c(NC3CCN(C)CC3)nc(N3CCCCC3)nc2cc1OCCCN(C)C	none (no result: VDR inh, GCN5L2 inh)
Cc1[nH]c2ccccc2c1C(c1ccccn1)N1CCC(C(N)=O)CC1 (configuration not stated)	TrxR1 inh 1.6µM, VDR inh inconclusive
COc1ccc(C2CC(c3ccco3)n3ncnc3N2)cc1 (configuration not stated)	VDR inh inconclusive
COc1cc(N2C(=O)C=CC2=O)ccc1N1C(=O)C=CC1=O	TrxR1 inh 0.5µM, VDR inh inconclusive (no result: GCN5L2 inh)
CC[N+](C)(C)c1ccc(/C=C/c2ccncc2)cc1	none (no result: VDR inh, GCN5L2 inh)
CC(=O)c1ccc(OC(=O)CCc2nc3ccccc3s2)cc1	TrxR1 inh inconclusive, VDR inh 40µM
Cc1ccc(S(=O)(=O)CNC(=S)c2cccc(Cl)c2)cc1	TrxR1 inh 14µM, VDR inh inconclusive
N[C@@H](CSS(=O)(=O)O)C(=O)O	VDR inh 10µM!, GCN5L2 inh 35µM! (no result: TrxR1 inh, TrxR1 substrate)
COc1ccc(C(=O)/C=C/C(=O)N(CC(=O)NC2CCCCC2)Cc2ccccc2OC)c(O)c1	TrxR1 inh inconclusive, VDR inh inconclusive
CC(C)CCCC(C)C1CCC2C3CC[C@H]4CC(=O)CC[C@@]4(C)C3CC[C@@]12C (some centres not stated)	none (no result: TrxR1 inh, TrxR1 substrate)
CN(C)[C@H]1C(=O)C(C(=O)NCN2CCCC2)=C(O)[C@]2(O)C(=O)C3=C(O)c4c(O)cccc4[C@](C)(O)[C@H]3C[C@H]12	VDR inh inconclusive, GCN5L2 inh 1.78µM (no result: TrxR1 inh, TrxR1 substrate)
Cc1ccc(-n2c(SCC(=O)NCc3ccco3)nnc2-c2cccnc2)c(C)c1	TrxR1 inh 56.2µM
CCc1oc2ccccc2c1C(=O)c1cc(I)c(O)c(I)c1	VDR inh 32µM, GCN5L2 inh 8.9µM (no result: TrxR1 inh, TrxR1 substrate)
CCNc1c(NC(=O)c2cc(OCC)c(OCC)c(OCC)c2)c(=O)oc2ccccc12	none
N#CC(C#N)=Cc1ccc(OC(=O)c2ccccn2)cc1	TrxR1 inh 13µM, VDR inh inconclusive
COc1ccc(C(=O)c2sc3nc4c(c(C(F)(F)F)c3c2N)CN(C(C)=O)CC4)cc1OC	none
CC[C@H](C)[C@H](NC(=O)CNC(=O)[C@H](CCCNC(=N)N)NC(=O)CNC(=O)[C@@H](NC(=O)[C@H](Cc1ccc(O)cc1)NC(=O)[C@H](Cc1c[nH]c2ccccc12)NC(=O)[C@H](C)NC(=O)[C@@H]1CCCN1C(=O)[C@H](CC(N)=O)NC(=O)[C@@H](NC(=O)[C@H](CC(=O)O)NC(=O)[C@@H]1CCCN1C(=O)[C@@H](N)[C@@H](C)O)[C@@H](C)CC)[C@@H](C)O)C(=O)N[C@@H](CCCNC(=N)N)C(=O)N1CCC[C@H]1C(=O)N[C@H](C(=O)NCC(=O)N[C@@H](CCCNC(=N)N)C(=O)N[C@@H](Cc1ccccc1)C(N)=O)C(C)C	none (no result: TrxR1 inh, TrxR1 substrate)
